Experimental data taken from PubChem BioAssay (Tox21).
A number with no mark means an inactive call. Records with an inconclusive call do not appear. Entries that show only a call come without a potency. Activity calls are given as the source filed them. Calls follow the shape of the dose curve; as a rule, active = well fitted curve in the direction sought with a large enough effect in the repeat runs; inconclusive = weak or mixed curves; inactive = no such curve, though single readings can be large; an effect the other way counts as inactive or inconclusive. Where a SMILES comes first, the peptide text is derived from it.

Assay: qHTS RealTime-Glo MT Cell Viability Assay in HepG2 cells - 24 hour (AID 1224867)
Settings: RealTime-Glo luminescence; series mostly up to 76.8 µM
Outline: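 Cell number in HepG2 cultures estimated from NanoLuc luminescence generated by metabolic reduction of a prosubstrate by living cells. The homogeneous, nonlytic format allowed repeated reads at 0, 8, 16, 24, 32 and 40 h of compound exposure.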
Also: nearly all actives have a fitted effect of over 50% in size.

| SMILES | outcome | activity change, negative = cytotoxicity |
| --- | --- | --- |
| CC(=O)CCC1=C(C)CCCC1(C)C | inactive |  |
| CNCCS(=O)(=O)O | inactive |  |
| CC(=O)C(C)O (stereo not drawn) | inactive |  |
| CC1=NN(c2ccc(S(=O)(=O)O)cc2)C(=O)C1 | inactive |  |
| C=CCOC(=O)CCCCCC | inactive |  |
| CCO | inactive |  |
| Cc1ccc2c(c1)C(=O)c1ccccc1C2=O | inactive |  |
| CC(C)COC(=O)c1ccccc1 | inactive |  |
| NCC1(Cc2noc(=O)[nH]2)CCCCC1 | inactive |  |
| Cc1ccnc(N)c1 | inactive |  |
| CCn1cc(C(=O)O)c(=O)c2cnc(N3CCCC3)nc21 |  | 0.974% [at 6.97 µM] |
| CCC[C@@H]1C[C@@H](C(=O)N[C@@H]([C@H]2O[C@H](SC)[C@H](O)[C@@H](O)[C@H]2O)[C@@H](C)O)N(C)C1 | inactive |  |
| C=CC(=O)OCC1CCCO1 (stereo not drawn) | inactive |  |
| C=C(C)[C@@H]1CC=C(C)CC1 | inactive |  |
| Nc1nnnn1-c1ccccc1 | inactive |  |
| Cc1ccc(C(C)NC(=O)[C@@H](NC(=O)OC(C)C)C(C)C)cc1 (stereo partly drawn) | inactive |  |
| CSc1cnccn1 | inactive |  |
| CCOC(CN1CCN(CC(C)C(=O)c2ccccc2)CC1)c1ccccc1 (stereo not drawn) |  | -0.414% [at 15.8 µM] |
| COS(=O)(=O)O | inactive |  |

| SMILES | outcome | activity change, negative = cytotoxicity |
| --- | --- | --- |
| CC(C)OC(=O)CCC(=O)OC(C)C | inactive |  |
| CC1CC(=O)CC(C)(C)C1 (stereo not drawn) | inactive |  |
| O=C(O)CNC(=O)CNC(=O)CNC(=O)CSC(=O)c1ccccc1 | inactive |  |
| CCc1occc(=O)c1O | inactive |  |
| CC(C)NCC(O)c1ccc2ccccc2c1 (stereo not drawn) | inactive |  |
| CC(=O)N[C@@H](CO)C(=O)N[C@@H](CC(=O)O)C(=O)N[C@@H](CCCCN)C(=O)N1CCC[C@H]1C(=O)O (Ac-SDKP-OH) | inactive |  |
| OC1(c2ccc(Cl)cc2)CCNCC1 | inactive |  |
| NCCOCCN | inactive |  |
| COc1cc(/C=C/C(N)=O)cc(OC)c1OC | inactive |  |
| CC(C)[C@H]1CC[C@H](C)C[C@@H]1O | inactive |  |
| O=C(O)[C@H](O)c1ccccc1 | inactive |  |
| CC(=O)Nc1ccc(OC(=O)c2ccccc2OC(C)=O)cc1 | inactive |  |
| [O]=[Mo](=[O])=[O] |  | 2.84% [at 15.8 µM] |
| CC(=O)OC(C)=O | inactive |  |
| C=CCSSCCC | inactive |  |
| CC(=O)CC(=O)Nc1ccc(C)cc1C | inactive |  |
| COc1ccc(CCO)cc1 | inactive |  |
| O=[N+]([O-])c1c(Cl)cc(Cl)cc1Cl | inactive |  |

Assay: qHTS RealTime-Glo MT Cell Viability Assay in HEK293 cells - 32 hour (AID 1224868); also: top concentration of the series differs between compounds
Settings: RealTime-Glo luminescence; series mostly up to 76.8 µM
Outline: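 Homogeneous bioluminescent viability format in HEK293 cells (600 cells/well). Following 5 h at 37 C/5% CO2, 23 nL compound was pintooled; the signal was measured repeatedly during 40 h incubation.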

| SMILES | Potency | activity change, negative = cytotoxic |
| --- | --- | --- |
| CC(=O)CCC1=C(C)CCCC1(C)C | inactive |  |
| CNCCS(=O)(=O)O | inactive |  |
| CC(=O)C(C)O (stereo not drawn) | inactive |  |
| CC1=NN(c2ccc(S(=O)(=O)O)cc2)C(=O)C1 | inactive |  |
| C=CCOC(=O)CCCCCC | inactive |  |
| CCO | inactive |  |
| Cc1ccc2c(c1)C(=O)c1ccccc1C2=O | inactive |  |
| CC(C)COC(=O)c1ccccc1 | inactive |  |
| NCC1(Cc2noc(=O)[nH]2)CCCCC1 | inactive |  |
| Cc1ccnc(N)c1 | inactive |  |
| CCn1cc(C(=O)O)c(=O)c2cnc(N3CCCC3)nc21 |  | 10% [at 6.97 µM] |
| CCC[C@@H]1C[C@@H](C(=O)N[C@@H]([C@H]2O[C@H](SC)[C@H](O)[C@@H](O)[C@H]2O)[C@@H](C)O)N(C)C1 | inactive |  |
| C=CC(=O)OCC1CCCO1 (stereo not drawn) | inactive |  |
| C=C(C)[C@@H]1CC=C(C)CC1 | inactive |  |
| Nc1nnnn1-c1ccccc1 | inactive |  |
| Cc1ccc(C(C)NC(=O)[C@@H](NC(=O)OC(C)C)C(C)C)cc1 (stereo partly drawn) | inactive |  |
| CCOC(CN1CCN(CC(C)C(=O)c2ccccc2)CC1)c1ccccc1 (stereo not drawn) |  | -29.5% [at 15.8 µM] |

| SMILES | Potency | activity change, negative = cytotoxic |
| --- | --- | --- |
| COS(=O)(=O)O | inactive |  |
| CC(C)OC(=O)CCC(=O)OC(C)C | inactive |  |
| CC1CC(=O)CC(C)(C)C1 (stereo not drawn) | inactive |  |
| O=C(O)CNC(=O)CNC(=O)CNC(=O)CSC(=O)c1ccccc1 | inactive |  |
| CCc1occc(=O)c1O | inactive |  |
| CC(C)NCC(O)c1ccc2ccccc2c1 (stereo not drawn) | inactive |  |
| CC(=O)N[C@@H](CO)C(=O)N[C@@H](CC(=O)O)C(=O)N[C@@H](CCCCN)C(=O)N1CCC[C@H]1C(=O)O (Ac-SDKP-OH) | inactive |  |
| OC1(c2ccc(Cl)cc2)CCNCC1 | inactive |  |
| NCCOCCN | inactive |  |
| COc1cc(/C=C/C(N)=O)cc(OC)c1OC | inactive |  |
| CC(C)[C@H]1CC[C@H](C)C[C@@H]1O | inactive |  |
| O=C(O)[C@H](O)c1ccccc1 | inactive |  |
| CC(=O)Nc1ccc(OC(=O)c2ccccc2OC(C)=O)cc1 | inactive |  |
| CC(=O)OC(C)=O | inactive |  |
| CC(=O)CC(=O)Nc1ccc(C)cc1C | inactive |  |
| COc1ccc(CCO)cc1 | inactive |  |
| O=[N+]([O-])c1c(Cl)cc(Cl)cc1Cl | inactive |  |

Assay: A CellTox Green Cytotoxicity Assay to monitor cytotoxicity in HEK293 cells - 0 hour (AID 1224869)
Settings: CellTox Green fluorescence; series mostly up to 76.8 µM
Outline: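 Cytotoxicity was tracked continuously in HEK293 cells by a DNA-binding dye excluded from viable cells. Compounds were transferred in DMSO 5 h after seeding; fluorescence was recorded at intervals up to 40 h.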

| SMILES | Potency | cytotoxicity |
| --- | --- | --- |
| CC(=O)CCC1=C(C)CCCC1(C)C | inactive |  |
| CNCCS(=O)(=O)O | inactive |  |
| CC(=O)C(C)O (stereo not drawn) | inactive |  |
| CC1=NN(c2ccc(S(=O)(=O)O)cc2)C(=O)C1 | inactive |  |
| C=CCOC(=O)CCCCCC | inactive |  |
| CCO | inactive |  |
| Cc1ccc2c(c1)C(=O)c1ccccc1C2=O | inactive |  |
| CC(C)COC(=O)c1ccccc1 | inactive |  |
| NCC1(Cc2noc(=O)[nH]2)CCCCC1 | inactive |  |
| Cc1ccnc(N)c1 | inactive |  |
| CCn1cc(C(=O)O)c(=O)c2cnc(N3CCCC3)nc21 |  | 1.5% [at 6.97 µM] |
| CCC[C@@H]1C[C@@H](C(=O)N[C@@H]([C@H]2O[C@H](SC)[C@H](O)[C@@H](O)[C@H]2O)[C@@H](C)O)N(C)C1 | inactive |  |
| C=CC(=O)OCC1CCCO1 (stereo not drawn) | inactive |  |
| C=C(C)[C@@H]1CC=C(C)CC1 | inactive |  |
| Nc1nnnn1-c1ccccc1 | inactive |  |
| Cc1ccc(C(C)NC(=O)[C@@H](NC(=O)OC(C)C)C(C)C)cc1 (stereo partly drawn) | inactive |  |
| CSc1cnccn1 | inactive |  |
| CCOC(CN1CCN(CC(C)C(=O)c2ccccc2)CC1)c1ccccc1 (stereo not drawn) |  | -3.29% [at 15.8 µM] |
| COS(=O)(=O)O | inactive |  |

| SMILES | Potency | cytotoxicity |
| --- | --- | --- |
| CC(C)OC(=O)CCC(=O)OC(C)C | inactive |  |
| CC1CC(=O)CC(C)(C)C1 (stereo not drawn) | inactive |  |
| O=C(O)CNC(=O)CNC(=O)CNC(=O)CSC(=O)c1ccccc1 | inactive |  |
| CCc1occc(=O)c1O | inactive |  |
| CC(C)NCC(O)c1ccc2ccccc2c1 (stereo not drawn) | inactive |  |
| CC(=O)N[C@@H](CO)C(=O)N[C@@H](CC(=O)O)C(=O)N[C@@H](CCCCN)C(=O)N1CCC[C@H]1C(=O)O (Ac-SDKP-OH) | inactive |  |
| OC1(c2ccc(Cl)cc2)CCNCC1 | inactive |  |
| NCCOCCN | inactive |  |
| COc1cc(/C=C/C(N)=O)cc(OC)c1OC | inactive |  |
| CC(C)[C@H]1CC[C@H](C)C[C@@H]1O | inactive |  |
| O=C(O)[C@H](O)c1ccccc1 | inactive |  |
| CC(=O)Nc1ccc(OC(=O)c2ccccc2OC(C)=O)cc1 | inactive |  |
| [O]=[Mo](=[O])=[O] |  | -18.1% [at 15.8 µM] |
| CC(=O)OC(C)=O | inactive |  |
| C=CCSSCCC | inactive |  |
| CC(=O)CC(=O)Nc1ccc(C)cc1C | inactive |  |
| COc1ccc(CCO)cc1 | inactive |  |
| O=[N+]([O-])c1c(Cl)cc(Cl)cc1Cl | inactive |  |
